Bioassay records deposited in PubChem by several laboratories.
PriA SSB inh = inhibitors of Klebsiella pneumoniae PriA binding to SSB C-terminal tail; actives 0.6% (n = 430,000); AlphaScreen SSBct-PriA binding, biotinylated peptide; inhibition, % at 33 µM; in the data active = inhibition mostly above about 37%, no sharp cut-off; inactive = mostly below about 20%;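 also: plate controls were negative control peptide for no effect and reference peptide for full effect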
Anthrax LF prot = inhibitors of Bacillus anthracis lethal factor protease. P15917. multiplex microsphere protease cleavage assay, LF. inhibition, % at 10 µM. actives 0.12% (n = 360,000); also: plate controls were buffer without enzyme for full effect and enzyme alone for no effect
Target sequence (P15917 whole entry, looked up): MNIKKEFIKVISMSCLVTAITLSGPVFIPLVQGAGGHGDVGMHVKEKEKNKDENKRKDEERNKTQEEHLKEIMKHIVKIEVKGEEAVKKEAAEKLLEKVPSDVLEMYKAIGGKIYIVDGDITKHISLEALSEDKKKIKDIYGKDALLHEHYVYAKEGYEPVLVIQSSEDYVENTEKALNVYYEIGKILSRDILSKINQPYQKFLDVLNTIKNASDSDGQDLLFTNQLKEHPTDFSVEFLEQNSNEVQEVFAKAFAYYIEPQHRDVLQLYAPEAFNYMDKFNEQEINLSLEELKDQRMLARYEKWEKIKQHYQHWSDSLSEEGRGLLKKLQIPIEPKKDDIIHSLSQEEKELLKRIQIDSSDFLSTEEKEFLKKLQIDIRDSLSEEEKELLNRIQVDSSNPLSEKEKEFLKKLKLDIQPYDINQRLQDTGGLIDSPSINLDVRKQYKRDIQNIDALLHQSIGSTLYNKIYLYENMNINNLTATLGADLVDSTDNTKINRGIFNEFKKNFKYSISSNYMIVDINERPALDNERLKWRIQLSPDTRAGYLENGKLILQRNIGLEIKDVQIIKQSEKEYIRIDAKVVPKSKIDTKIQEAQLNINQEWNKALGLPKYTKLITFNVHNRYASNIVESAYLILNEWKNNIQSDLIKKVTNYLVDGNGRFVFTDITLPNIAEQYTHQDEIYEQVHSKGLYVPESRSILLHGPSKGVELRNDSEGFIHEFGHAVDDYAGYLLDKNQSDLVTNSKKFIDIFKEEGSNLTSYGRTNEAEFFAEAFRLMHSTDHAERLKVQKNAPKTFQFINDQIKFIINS
BoNT-A LC inh2 = blocks Botulinum neurotoxin A light chain protease; multiplex microsphere protease substrate cleavage, flow cytometry; inhibition, % at 10 µM; actives 0.17% (n = 360,000); also: plate controls were buffer without enzyme for full effect and enzyme alone for no effect
Autofluor counter = flagged as autofluorescent in microsphere protease counterscreen; compound autofluorescence counterscreen, microsphere flow cytometry; hits give high values; AID 624483; actives 3.1% (n = 360,000); fluorescence intensity (no concentration beside the values); in the data active = fluorescence intensity above about 16000; inconclusive = no clear call, values can overlap the other calls
BoNT-F LC inh = inhibitors of Botulinum neurotoxin F light chain protease. Multiplex microsphere protease cleavage assay, flow cytometry. actives 0.22% (n = 360,000). inhibition, % at 10 µM. AID 588497; in the data active = inhibition above about 35%, passing the limit was not always enough; inconclusive = no clear call, values can overlap the other calls; also: plate controls were buffer without enzyme for full effect and enzyme alone for no effect
* = called active by the depositor; i = inactive; ? = inconclusive; . = no result given. Rows were chosen to be rich in hits. Some 3.1% of all compounds tested hit in one or more screens of this group. Rule as the data show it, unless noted: active = inhibition above about 30%; inconclusive = no clear call, values can overlap the other calls; inactive = below that.

SMILES	PriA SSB inh	Anthrax LF prot	BoNT-A LC inh2	Autofluor counter	BoNT-F LC inh
O=C(O)CCN1C(=O)/C(=C/c2ccc(-c3nc4ccccc4s3)o2)SC1=S	0	19	17	3505	-1
COc1ccc(-c2nnc3sc(-c4cccs4)nn23)cc1OC	-5	0	0	3341	-4
CCOc1ccccc1C(O)=C1C(=O)C(=O)N(Cc2cccs2)[C@H]1c1ccc(C)o1	-6	.	.	.	.
CCC(=O)Nc1ccc(S(=O)(=O)Nc2cccc(C)c2)cc1OC	1	0	-2	23804*	-3
COCC(=O)NC1CCN(C(=O)Nc2ccc(Br)cc2)CC1	-8	-6	-1	16587*	-3
CCOC(=O)Cn1cc(C=C2C(=O)N(C)C(=O)N(C)C2=O)c2ccccc21	3	22	-1	3338	40*
CC(C)(C)c1nnc(Nc2ccc([N+](=O)[O-])cc2)[nH]c1=O	1	.	.	.	.
O=C(CCc1csc(NC(=O)Nc2cccc(Cl)c2)n1)Nc1nccs1	-20	.	.	.	.
COc1ccc(C(=O)Nc2nc(-c3ccccn3)cs2)cc1S(=O)(=O)N1CCOCC1	46*	-8	1	6194	-15
CC(C)CCNC(=O)C1CCN(c2nc3ccccc3o2)CC1	-40	-7	-2	16365*	-3
Cc1cccn2cc(-c3ccc(S(=O)(=O)N4CCOCC4)cc3)nc12	-7	1	0	23299*	-1
CCCCN(C)S(=O)(=O)c1ccc(C(=O)Nc2nc(-c3ccc(OC)c(C)c3)cs2)cc1	12	.	.	.	.
O=S(Cc1ccc(Br)cc1)Cc1nnc(SCc2c(Cl)cccc2Cl)n1-c1ccccc1 (stereo not given)	5	-2	0	11794	-1
COc1ccc(C(=O)Nc2nc3cc(OC)c(OC)cc3c(=O)[nH]2)cc1	-11	-2	-3	25582*	-5
CCOC(=O)CSc1nc2sc3c(c2c(=O)n1C1CCCCC1)CCN(C)C3	3	49*	74*	4970	15
Cc1nc2ncnn2c(C)c1CCC(=O)NCCC1=CCCCC1	-12	-2	-1	20756*	-2
CCc1cccc(OCCCN2C(=O)NC(C)(C)C2=O)c1	-6	-2	0	22570*	3
Cc1csc(CN2CCN(C(=O)COc3ccc(Cl)cc3Cl)CC2)n1	-12	.	.	.	.
CCCn1c(SCC(=O)N2CCCC2)nc2c1c(=O)n(C)c(=O)n2C	7	-3	?	22149*	-1
Oc1cccc2c(NC(=S)Nc3ccc(OC(F)F)cc3)cccc12	54*	0	0	2119	0
CCN(CC)c1nc(C(N)=O)cc(-c2ccccc2)n1	-51	-2	0	4887	-5
COCCN1CCCc2ccc(NS(=O)(=O)Cc3cccc(C)c3)cc21	40*	.	.	.	.
CCOc1ccc(S(=O)(=O)N2CN3CCN(C3)C2)cc1	4	8	-2	3743	-14
CN(C)c1ccc2c(c1)C(=NO)c1ccccc1-2	53*	-4	0	3692	0
Cc1ccc(OCCN2C(=O)c3ccccc3C2=O)c(C)c1	-23	-2	-1	8848	-9
SMILES	PriA SSB inh	Anthrax LF prot	BoNT-A LC inh2	Autofluor counter	BoNT-F LC inh
COc1ccc2nc(Nc3nc(CSc4nnnn4-c4ccccc4)cc(=O)[nH]3)nc(C)c2c1	-9	-2	-1	10731	3
COc1ccc2c(C)cc(SCC(=O)c3ccc4c(c3)OCO4)nc2c1	-2	-3	?	23435*	1
Cn1c(CO)cnc1SCc1ccc(F)cc1	1	-4	0	4641	0
CCCSc1nc2c(c(=O)n(C)c(=O)n2C)n1C	-1	-8	-8	3002	-4
Cc1ccc(-c2[nH]ncc2C(=O)c2ccccc2C)c(O)c1	-7	11	-1	3804	36*
Cc1c(NC(=S)NC(=O)Cc2ccccc2)cccc1C(=O)O	-8	-3	?	21800*	-1
O=S(=O)(c1ccc(Cl)cc1)N1CCCc2ccccc21	-64	-5	0	3196	-13
O=C(Nc1ccc(Br)cc1)c1cccnc1N1CCCCC1	-23	-8	8	21086*	5
CCCCOC(=O)n1c(SCC(=O)N(C)C)nc2ccccc21	-11	3	6	20862*	6
CN(C)c1ccc(N=Nc2cccc(F)c2)cc1	32	-2	-2	4635	-5
Cc1ccc(NC(=O)c2noc3c2CCCCC3)cc1C	-2	-2	-2	16801*	-2
O=[N+]([O-])c1ccc(Sc2nnnn2-c2ccccc2)c(Cl)c1	45*	-2	1	9784	4
O=C(CSCC(=O)Nc1nc2ccccc2s1)Nc1nc(-c2cccs2)cs1	-6	.	.	.	.
COc1ccc(-c2cn3cccnc3n2)cc1NC(=O)CSCc1ccccc1	-1	.	.	.	.
COc1ccc(C(=O)c2ccccc2C(=O)c2ccccc2)cc1	-8	-6	0	3683	-7
COC(=O)c1ccc(S(=O)(=O)NCCn2ccnc2-c2ncccn2)cc1	96*	.	.	.	.
Cc1ccc(-c2csc(N/N=C/c3ccco3)n2)cc1	.	-6	0	23231*	-6
Cc1cnn(C(=O)c2oc3ccccc3c2C)c1	-2	2	3	22067*	7
C1NCC12COC2	5	.	.	.	.
Cc1cccc(-c2noc(CCCC(=O)N3CCOCC3)n2)c1	-3	-6	7	21401*	5
O=C(NCC1CCN(C(=O)c2cccnc2)CC1)Nc1ccc(Cl)c(Cl)c1	-7	.	.	.	.
COc1ccc(CCNC(=O)CSc2nc3cc(Cl)ccc3o2)cc1OC	-7	-2	0	2453	-3
CCOC(=O)c1cc(C(=O)NCc2ccc(Cl)cc2Cl)nn1C	-17	-2	0	2345	-2
CCOC(=O)c1c2c3c(cccc3[nH]c1=O)C(=O)c1ccccc1-2	-16	6	4	3588	4
COC(=O)c1cnn(C(=O)c2ccccc2Br)c1N	-3	-4	-1	22952*	-4
SMILES	PriA SSB inh	Anthrax LF prot	BoNT-A LC inh2	Autofluor counter	BoNT-F LC inh
O=C(Nc1nc2c(s1)CN(C(=O)c1ccc3nsnc3c1)CC2)c1ccoc1	6	.	.	.	.
COc1ccc(S(=O)(=O)n2nc(C)cc2C)cc1N(C)S(=O)(=O)c1ccc(Cl)cc1	-14	.	.	.	.
O=C(NCc1cccnc1)c1ccccn1	-3	1	2	22039*	2
O=[N+]([O-])c1ccc(C2CCCC/C2=N\OCc2cccc(F)c2)c([N+](=O)[O-])c1 (stereo not given)	.	-4	?	23769*	-9
Cc1ccc(-c2cn(S(=O)(=O)c3ccc(C)cc3)nc2N)cc1	-2	0	-2	24762*	-5
Cc1nc2ccccc2n1/N=C/c1cccnc1	.	-4	-3	24451*	-3
